# Source: paper PMC7862700, “An all-to-all approach to the identification of sequence-specific readers for epigenetic DNA modifications on cytosine”
# Experiments:
# Assay in all cases: DAPPL (digital affinity profiling via proximity ligation, sequencing); 10 mM Tris-HCl pH 7.5, 50 mM NaCl, 1 mM DTT, 4% glycerol, room temperature, 30 min; GST-TFs on glutathione beads, 16-mer random dsDNA library, 0.1% formaldehyde crosslink after washing; high values mean tight binding
# Settings in all cases: protein: recombinant; tags: N-terminal GST; dsDNA, one strand shown
# FLI1 = molecular target: T1, FLI1 (Homo sapiens, UniProt Q01543 1-452)
# T1 sequence: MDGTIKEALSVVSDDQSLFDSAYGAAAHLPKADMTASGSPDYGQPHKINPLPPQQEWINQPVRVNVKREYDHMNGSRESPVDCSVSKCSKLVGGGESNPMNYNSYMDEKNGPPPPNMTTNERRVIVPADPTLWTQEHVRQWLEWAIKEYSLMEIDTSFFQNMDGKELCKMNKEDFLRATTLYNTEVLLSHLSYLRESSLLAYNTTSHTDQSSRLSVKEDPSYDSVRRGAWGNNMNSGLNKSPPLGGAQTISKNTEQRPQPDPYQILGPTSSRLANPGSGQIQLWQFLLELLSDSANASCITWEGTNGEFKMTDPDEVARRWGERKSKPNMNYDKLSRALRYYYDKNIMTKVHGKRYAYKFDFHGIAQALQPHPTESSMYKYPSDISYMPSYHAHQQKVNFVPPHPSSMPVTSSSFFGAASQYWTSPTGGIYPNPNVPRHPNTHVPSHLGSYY
# Summary of the method: (§1)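 GST fusions of human transcription factors were expressed in yeast and captured with glutathione beads. Once given DNA barcodes and pooled alongside a tag-only sample, they were incubated for 30 min at room temperature with 200 nmole of a random double-stranded 16-mer DNA library in Tris/NaCl/DTT/glycerol buffer, then washed, crosslinked (0.1% formaldehyde), proximity-ligated, PCR-amplified and sequenced on an Illumina NextSeq500. The binding signal of each hexamer is its read frequency for a factor divided by its frequency for the tag-only sample.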
# ELK1 = molecular target: T2, ELK1 (Homo sapiens, UniProt P19419 1-428)
# T2 sequence: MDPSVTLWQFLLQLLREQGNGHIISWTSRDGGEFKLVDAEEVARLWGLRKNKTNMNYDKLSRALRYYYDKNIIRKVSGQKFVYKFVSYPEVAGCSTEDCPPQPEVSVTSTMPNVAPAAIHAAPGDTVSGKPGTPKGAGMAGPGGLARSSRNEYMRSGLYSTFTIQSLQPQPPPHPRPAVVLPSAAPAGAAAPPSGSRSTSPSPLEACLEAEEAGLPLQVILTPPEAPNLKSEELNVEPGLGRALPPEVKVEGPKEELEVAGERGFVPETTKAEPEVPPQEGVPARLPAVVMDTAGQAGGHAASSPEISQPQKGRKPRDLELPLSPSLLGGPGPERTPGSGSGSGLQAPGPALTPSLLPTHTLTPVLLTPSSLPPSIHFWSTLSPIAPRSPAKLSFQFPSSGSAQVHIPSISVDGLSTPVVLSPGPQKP
# Summary of the method: as §1
# GABPA = molecular target: T3, GABPA (Homo sapiens, UniProt Q06546 1-454)
# T3 sequence: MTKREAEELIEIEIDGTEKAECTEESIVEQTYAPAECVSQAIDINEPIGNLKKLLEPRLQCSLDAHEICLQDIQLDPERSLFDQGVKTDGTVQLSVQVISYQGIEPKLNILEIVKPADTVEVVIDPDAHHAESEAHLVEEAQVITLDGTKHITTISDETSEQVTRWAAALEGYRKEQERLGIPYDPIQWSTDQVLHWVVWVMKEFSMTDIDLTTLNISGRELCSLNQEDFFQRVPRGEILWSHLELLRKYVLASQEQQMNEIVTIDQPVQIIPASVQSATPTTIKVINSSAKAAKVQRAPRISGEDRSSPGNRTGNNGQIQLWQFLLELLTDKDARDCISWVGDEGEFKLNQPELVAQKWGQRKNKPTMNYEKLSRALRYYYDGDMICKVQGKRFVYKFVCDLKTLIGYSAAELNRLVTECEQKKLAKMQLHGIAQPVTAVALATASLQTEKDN
# Summary of the method: as §1
# ERG = molecular target: T4, ERG (Homo sapiens, UniProt P11308 1-479)
# T4 sequence: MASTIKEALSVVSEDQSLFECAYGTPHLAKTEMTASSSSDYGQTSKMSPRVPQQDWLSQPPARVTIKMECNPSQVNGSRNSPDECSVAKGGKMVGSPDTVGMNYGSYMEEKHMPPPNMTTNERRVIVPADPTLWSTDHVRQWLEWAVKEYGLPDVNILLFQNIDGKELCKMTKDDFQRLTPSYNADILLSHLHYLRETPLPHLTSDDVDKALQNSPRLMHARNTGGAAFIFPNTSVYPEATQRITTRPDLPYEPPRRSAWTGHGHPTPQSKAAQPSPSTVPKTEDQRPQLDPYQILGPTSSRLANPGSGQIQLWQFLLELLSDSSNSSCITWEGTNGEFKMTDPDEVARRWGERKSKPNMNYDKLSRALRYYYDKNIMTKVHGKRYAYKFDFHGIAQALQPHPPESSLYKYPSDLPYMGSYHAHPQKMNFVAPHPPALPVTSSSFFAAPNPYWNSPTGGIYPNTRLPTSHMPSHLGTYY
# Summary of the method: as §1
# ELF1 = ELF1 (Homo sapiens, UniProt P32519 1-619)
# Summary of the method: as §1
# EHF = molecular target: T5, EHF (Homo sapiens, UniProt Q9NZC4 1-300)
# T5 sequence: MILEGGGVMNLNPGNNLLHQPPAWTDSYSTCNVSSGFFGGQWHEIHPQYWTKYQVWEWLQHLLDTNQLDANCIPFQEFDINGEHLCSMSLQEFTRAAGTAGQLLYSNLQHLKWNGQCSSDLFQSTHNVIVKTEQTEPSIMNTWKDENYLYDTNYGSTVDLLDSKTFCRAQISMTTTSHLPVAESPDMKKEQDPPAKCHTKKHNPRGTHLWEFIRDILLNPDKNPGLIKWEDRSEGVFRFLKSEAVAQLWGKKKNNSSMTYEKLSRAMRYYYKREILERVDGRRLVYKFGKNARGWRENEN
# Summary of the method: as §1
# SPI1 = SPI1 (Homo sapiens, UniProt P17947 1-270)
# Summary of the method: as §1
# SPIB = SPIB (Homo sapiens, UniProt Q01892 1-262)
# Summary of the method: as §1
# ELK3 = molecular target: T6, ELK3 (Homo sapiens, UniProt P41970 1-407)
# T6 sequence: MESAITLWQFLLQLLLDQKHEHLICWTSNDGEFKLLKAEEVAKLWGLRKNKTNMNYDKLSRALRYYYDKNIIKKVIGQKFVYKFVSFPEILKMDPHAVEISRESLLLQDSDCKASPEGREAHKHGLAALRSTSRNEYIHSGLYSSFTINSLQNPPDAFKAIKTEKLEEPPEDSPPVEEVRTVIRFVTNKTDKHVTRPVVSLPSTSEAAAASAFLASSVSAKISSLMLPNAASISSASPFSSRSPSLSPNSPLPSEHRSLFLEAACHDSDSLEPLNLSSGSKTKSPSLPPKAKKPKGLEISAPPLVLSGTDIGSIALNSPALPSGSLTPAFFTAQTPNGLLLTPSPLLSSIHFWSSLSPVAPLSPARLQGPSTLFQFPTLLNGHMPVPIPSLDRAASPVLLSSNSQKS
# Summary of the method: as §1
# Chain of ELF1 (P32519 whole entry): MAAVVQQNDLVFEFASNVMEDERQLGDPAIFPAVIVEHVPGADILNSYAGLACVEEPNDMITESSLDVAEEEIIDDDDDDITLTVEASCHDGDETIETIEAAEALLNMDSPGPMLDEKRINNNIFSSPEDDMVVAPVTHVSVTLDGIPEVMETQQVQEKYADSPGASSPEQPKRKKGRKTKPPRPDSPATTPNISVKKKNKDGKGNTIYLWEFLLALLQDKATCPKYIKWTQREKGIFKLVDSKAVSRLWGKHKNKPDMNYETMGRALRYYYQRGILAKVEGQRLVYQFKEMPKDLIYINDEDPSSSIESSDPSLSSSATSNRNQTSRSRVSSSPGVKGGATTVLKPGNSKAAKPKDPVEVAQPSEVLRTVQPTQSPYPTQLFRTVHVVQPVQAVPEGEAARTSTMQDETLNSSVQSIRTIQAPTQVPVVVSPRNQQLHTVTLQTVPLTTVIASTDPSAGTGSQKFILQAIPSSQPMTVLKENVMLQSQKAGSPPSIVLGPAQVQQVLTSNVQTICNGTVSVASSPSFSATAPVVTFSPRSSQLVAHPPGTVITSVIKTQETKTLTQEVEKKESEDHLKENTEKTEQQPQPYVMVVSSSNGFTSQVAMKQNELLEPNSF
# Chain of SPIB (Q01892 whole entry): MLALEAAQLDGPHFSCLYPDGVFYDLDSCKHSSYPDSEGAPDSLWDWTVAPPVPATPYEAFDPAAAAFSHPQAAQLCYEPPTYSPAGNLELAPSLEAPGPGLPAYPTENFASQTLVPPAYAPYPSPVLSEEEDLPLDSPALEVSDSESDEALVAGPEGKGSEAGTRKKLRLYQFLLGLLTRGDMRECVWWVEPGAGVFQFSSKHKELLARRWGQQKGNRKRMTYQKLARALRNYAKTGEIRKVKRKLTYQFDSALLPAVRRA
sequence,measurement,setting,value
CCCCTT,binding signal,FLI1,"1.48 fold enrichment (6-mer frequency, TF over GST control)"
same,binding signal,ELK1,"1.55 fold enrichment (6-mer frequency, TF over GST control)"
same,binding signal,GABPA,"1.44 fold enrichment (6-mer frequency, TF over GST control)"
same,binding signal,ERG,"1.54 fold enrichment (6-mer frequency, TF over GST control)"
same,binding signal,ELF1,"1.53 fold enrichment (6-mer frequency, TF over GST control)"
same,binding signal,EHF,"1.62 fold enrichment (6-mer frequency, TF over GST control)"
same,binding signal,SPI1,"2.01 fold enrichment (6-mer frequency, TF over GST control)"
same,binding signal,SPIB,"1.53 fold enrichment (6-mer frequency, TF over GST control)"
same,binding signal,ELK3,"1.51 fold enrichment (6-mer frequency, TF over GST control)"
